Bioassay records deposited in PubChem by National Center for Advancing Translational Sciences (NCATS).
PNC inhibitor = blocks assembly of the perinucleolar compartment; activity change (PNC), negative = inhibition, % at 10 µM; PC3M PTB-GFP, PNC prevalence imaging, 16 h; active compounds read low; 3.1% of 140,000 active;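 active = readout at or below -70, meaning at least 70% loss of cells showing the perinucleolar compartment, a nuclear body marking cancer cells; inconclusive = readout between -30 and a set limit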;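 also: plate controls were DMSO wells for no effect and camptothecin positive control wells for full effect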
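Compounds are pinned in duplicate onto adhered PC3M cells stably expressing GFP-tagged PTB and incubated 16 h at 37 C. Cells are then fixed, nuclei stained with Hoechst, and PNC-positive cells counted.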
HPGD inh = blocks human HPGD enzyme activity. 4.3% of 150,000 active. AID 894. Potency, µM, without a hit: at the highest dose activity change, negative = inhibition, usual class: inhibitors. purified HPGD, NADH fluorescence kinetic, PGE2 substrate; also: potency is read from the fitted curve at half-maximal effect
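NADH formation kinetics: reaction with 30 uM PGE2 and 1 mM NAD+ (final), 20 nM enzyme, Tris-HCl pH 8 with Tween 20, after 15 min compound preincubation at room temperature. Fluorescence change, last versus first of five reads.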
LMNA splice mod = LMNA splicing modulation; HeLa LMNA splicing GFP/RFP minigene ratio, 48 h; Potency, µM (doses to about 46.1 µM), for inactives: at the highest dose ratio change, negative = inhibition, most hits filed as inhibitors; 0.01% of 200,000 active; AID 1487; active = well fitted inhibition curve with a large enough effect in the signal ratio, with a control signal flat, not every such curve was filed as active; inconclusive = small, poorly fitted or top-dose-only effect, or effect the other way, or a change in a side signal; the % refers to the signal ratio; also: potency is read from the fitted curve at half-maximal effect
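S3 HeLa cells stably expressing lamin A-EGFP splicing minigene plus DsRed2, 600 cells/well, 48 h compound exposure at 37C. Laser-scanning cytometry; analysed as GFP (500-530 nm)/RFP (575-640 nm) total intensity ratio; 0.5% DMSO vehicle.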
ALDH1A1 inh = ALDH1A1 (human) enzyme inhibition; AID 1030; P00352; Potency, µM (series often up to 75.3 µM), inactives show at the top dose activity, negative = inhibition, usual class: inhibitors; Purified ALDH1A1, NADH fluorescence, propionaldehyde substrate; 7.3% of 220,000 active;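 also: potency is read from the fitted curve at half-maximal effect; plate controls were no enzyme wells and a reference inhibitor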
12-hLO inh = blocks human 12-lipoxygenase activity; purified 12-hLO, xylenol orange hydroperoxide absorbance; Potency, µM (titrated, usually from 57.1 µM), for inactives: at the top dose activity change, negative = inhibition, usual class: inhibitors; 0.12% of 150,000 active; AID 1452; active = well fitted inhibition curve with a large enough effect; inconclusive = small, poorly fitted or top-dose-only effect; also: potency is read from the fitted curve at half-maximal effect; nearly all actives have a fitted effect of over 55% in size
Target sequence (P18054 whole entry, looked up): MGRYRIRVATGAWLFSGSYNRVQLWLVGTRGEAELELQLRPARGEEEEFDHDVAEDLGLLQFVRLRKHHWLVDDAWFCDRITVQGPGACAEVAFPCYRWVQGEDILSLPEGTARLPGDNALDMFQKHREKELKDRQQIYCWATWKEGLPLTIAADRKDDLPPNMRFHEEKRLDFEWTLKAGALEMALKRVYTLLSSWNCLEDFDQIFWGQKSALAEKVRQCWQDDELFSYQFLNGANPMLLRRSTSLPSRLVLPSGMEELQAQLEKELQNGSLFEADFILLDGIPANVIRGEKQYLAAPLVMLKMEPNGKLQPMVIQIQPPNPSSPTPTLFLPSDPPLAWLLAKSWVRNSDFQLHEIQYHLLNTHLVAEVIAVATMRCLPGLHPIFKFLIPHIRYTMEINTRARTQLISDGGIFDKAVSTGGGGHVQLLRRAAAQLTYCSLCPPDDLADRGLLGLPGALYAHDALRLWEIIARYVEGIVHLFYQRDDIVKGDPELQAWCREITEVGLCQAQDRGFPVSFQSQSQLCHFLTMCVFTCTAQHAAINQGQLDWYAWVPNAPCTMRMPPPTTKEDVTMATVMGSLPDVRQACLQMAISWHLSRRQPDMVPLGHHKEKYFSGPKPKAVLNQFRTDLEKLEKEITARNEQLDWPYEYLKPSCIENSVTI
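Xylenol orange chromogenic assay: hydroperoxide from 12hLO oxidises Fe(II), giving red-shifted Fe(III)-XO absorbance. Conditions: 150 nM enzyme, 40 uM arachidonic acid, 25 mM Hepes pH 7.0, 0.01% Triton X-100, 30 min, room temperature.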
Active calls of the source: *; ? = inconclusive; . = not tested or not shown; [ ] = another dose, or the depositor's remark. Sampled rows, rich in hits. Any-hit rate of the full collection: about 10%. Unless noted, calls follow the shape of the dose curve; as a rule, active = well fitted inhibition curve with a large enough effect (not every such curve was filed as active); inconclusive = small, poorly fitted or top-dose-only effect, or another doubt; inactive = no such curve, though single readings can be large or run the other way. Unless noted, % is scaled to controls: 0 for no effect and ±100 for the full control effect.

SMILES	PNC inhibitor	HPGD inh	LMNA splice mod	ALDH1A1 inh	12-hLO inh
CSc1nc(C)cc(Nc2ccc(O)c(CN3CCOCC3)c2)n1	.	-0.2%	.	1.6%[13.5 µM]	-0.8%[11.4 µM]
COc1ccc(-n2c(=O)c(CCc3ccccc3)nc3cncnc32)cc1	.	.	-8.0%	?	.
COc1ccccc1N1CCN(/N=C/c2c(C)nn(-c3ccccc3)c2C)CC1	-84.3*	-4.3%	-9.1%	-8.3%	-2.4%
Cc1sc(-n2c(C)cc(/C=C3\SC(=S)NC3=O)c2C)c(C#N)c1C	40.6	?	-0.9%	11.5%	-2.2%
FC(F)(F)c1cc(NC(=S)N2c3ccccc3-n3cccc3[C@H]2c2cccnc2)cc(C(F)(F)F)c1	.	?	.	?	-9.4%[11.4 µM]
CN1C=CC=C/C1=C1\SC(=S)N(c2ccccc2)C1=O	19.5	-12.2%	-6.9%	11.2µM*	3.4%
O=[N+]([O-])c1cc2c(cc1/C=N/Nc1nc(N3CCCC3)nc(N3CCCC3)n1)OCO2	?	-17.0%	-10.3%	3.5%	-6.9%
O=C(Oc1ccccc1)N1CCC2(CC1)CCN(c1ccncc1)CC2	.	-2.9%	.	?	6.3%
O=C(c1cnccn1)N1CCN(c2ccccc2)CC1	4.6	-4.8%	2.7%[0.0737 µM]	1.7%	0.2%
CCC(=O)Nc1ccc(C(=O)CSc2nnc(-c3ccc(O)cc3)n2CC2CCCO2)cc1 (stereo not drawn)	?	-7.0%	5.7%	25.1µM*	-2.3%
O=C(C1CCCN(S(=O)(=O)c2cccnc2)C1)N1CCN(c2ccccn2)CC1 (stereo not drawn)	113.9	-19.3%	?	?	4.6%
CN1CCc2c(sc3c2C(=O)NC(c2ccco2)N3)C1 (stereo not drawn)	16.1	?	7.0%	?	-3.9%
CCOc1ccccc1NC(=O)N1CCc2c(sc3c2CCCC3)C1c1ccccc1 (stereo not drawn)	.	.	2.8%[46 µM]	.	.
COC(=O)c1ccc(C(NC(=O)OCc2ccccc2)/C(=C/[C@@H](C)C(=O)NCc2cc(F)cc(F)c2)c2cccnc2)cc1 (stereo partly drawn)	.	-7.2%	.	-0.1%	-2.2%
Cc1ccc(-c2cc(C(=O)N3CCN(S(=O)(=O)c4ccc(Br)s4)CC3)[nH]n2)c(C)c1	.	.	16.9%[46 µM]	.	.
COc1ccc(C(=O)CN2CCN(S(=O)(=O)c3ccc(C(C)C)cc3)CC2)cc1	.	.	-12.1%[46 µM]	.	.
Cc1nc(-c2cccc(S(=O)(=O)N3CCOCC3)c2)cs1	19.4	25.1µM*	-9.3%	4.47µM*	-0.5%
CN1CCN(C2CCCCCC2)CC1	-118.9*	-4.4%	-6.0%	10.9%	1.4%
CCC(=O)N1CCCc2cc(S(=O)(=O)N3CCC(C(=O)Nc4ccccc4CC)CC3)ccc21	.	.	-5.5%[46 µM]	.	.
COc1ccc(OCc2nnc(SCC(=O)N(C)Cc3ccccc3)n2N)cc1	.	.	6.9%[46 µM]	8.91µM*	.
COc1ccc(CC(=O)Nn2c(-c3ccccc3)nc3ccccc3c2=O)cc1	?	-1.3%	?	1µM*	2.2%
CC1CCN(C(=O)CSCc2ccc(Cl)cc2)CC1	4.5	-18.7%	-4.1%	2.6%	-0.1%
CC(C)N(C(=O)CSc1nc2ccccc2c(=O)[nH]1)C(C)C	.	.	?	-2.2%	.
COc1ccc(C2C(C(=O)N3CCCCC3)c3ccccc3C(=O)N2C)cc1 (stereo not drawn)	6.2	.	1.8%	14.1µM*	-7.7%
CC1CC2=C(NC(=S)NC2c2ccccc2F)/C(=C/c2ccccc2F)C1 (stereo not drawn)	.	.	.	0.562µM*	.
SMILES	PNC inhibitor	HPGD inh	LMNA splice mod	ALDH1A1 inh	12-hLO inh
CN(C(=O)c1coc(=O)c2ccccc12)c1ccc(Br)cc1	.	.	-28.9%[46 µM]	?	.
CC(=O)Nc1ccc(NC(=O)c2ccc(COc3ccc4c(C)cc(=O)oc4c3)cc2)cc1	-16.0	?	-4.9%	?	-0.4%
O=C(Nc1ccc(N2CCCCC2)c(Cl)c1)c1ncn[nH]1	?	12.6µM*	?	-6.3%	-5.7%
O=C(CSc1nc(-c2ccc(F)cc2)cs1)N1CCOCC1	15.8	-20.2%	10.0%	?	-3.4%
COC(=O)/C=c1\sc2ncnn2c1=O	-81.0*	?	3.2%	?	5.6%
Cc1ccc(NC(=O)C2CCCN(c3ncnc4c3nc3n4CCCCC3)C2)c(Br)c1 (stereo not drawn)	.	.	28.9%[46 µM]	.	.
CS(=O)(=O)N1CCN(c2ccc([N+](=O)[O-])cc2F)CC1	.	.	?	3.16µM*	.
COC(=O)Nc1nc(-c2ccccc2)c(C(=O)c2ccc(Cl)cc2)s1	-102.1*	-2.5%	?	-4.1%	4.0%
O=C(CCl)NC(Cc1ccccc1)c1ccccc1 (stereo not drawn)	.	.	.	1.41µM*	.
C=C(C)COc1ccc(-c2[nH]ncc2Oc2cccc(OC)c2)c(O)c1	29.8	-17.5%	-18.0%	-30.2%	?
COCCn1nnnc1CN1CCC(Cc2ccccc2)CC1	-100.0*	-9.2%	-9.5%	-12.6%	4.5%
COc1ccc(NC(=O)Cc2coc3cc(C)c(C(C)C)cc23)cc1S(=O)(=O)N1CCOCC1	?	-14.3%	?	22.4µM*	-2.8%
[N-]=[N+]=CC(=O)CCCN1C(=O)c2ccccc2C1=O	-27.5	-10.5%	2.9%	10µM*	4.2%
Cc1ccccc1N1Cc2ccccc2C1	-28.0	?	?	28.2µM*	-1.4%
O=C(CN1CCN(Cc2ccccc2)CC1)NCCNc1ccc([N+](=O)[O-])cn1	.	.	-7.7%[9.22 µM]	9.46µM*	.
CCCCc1nc2c(c3c1C[C@H](C)OC3)CN(S(=O)(=O)c1c(C)noc1C)CC2	.	-8.6%	-10.6%[9.22 µM]	-9.5%[13.5 µM]	-1.9%[11.4 µM]
O=C(O)CC/C(=N/NC(=O)c1cn(-c2ccccc2)nc1-c1ccccc1)C(=O)O	12.9	-17.9%	-9.4%	4.47µM*	6.8%
C=CCn1c(O)c(N=NC(=O)CNC(=O)c2cccs2)c2ccccc21	-27.4	-0.3%	-14.2%	-1.7%	4.8%
N#Cc1c(SCC(=O)OCc2ccccc2)nsc1SCC(=O)OCc1ccccc1	-100.5*	-7.1%	-1.8%	-4.5%	6.0%
Cc1c(C(=O)O)oc2ccc(S(=O)(=O)N3CCC(C)CC3)cc12	3.6	11.2µM*	10.3%	0.7%	-0.1%
COc1cccc(/C=C2\SC(=S)N(N3C(=O)CCCC3=O)C2=O)c1	.	.	-17.3%[46 µM]	?	.
Cc1ccc(C)c(-n2nnnc2SCC(=O)c2ccc3c(c2)NC(=O)CO3)c1	-11.3	-26.9%	?	0.631µM*	-25.2%
O=C1C=CC(O)(c2cc(=O)c3c(O)cc(O)cc3o2)C=C1	-118.9*	-7.7%	?	-2.0%	-4.2%
Cc1ccc(/C=C2/NC(=O)N(Cc3ccccc3)C2=O)o1	-2.5	25.1µM*	4.1%	3.55µM*	-19.4%
COC(=O)c1ccccc1NC(=O)c1cc(C)nc2c1c(C)nn2-c1ccc(C)cc1	.	.	6.1%[46 µM]	.	.
O=C(CCl)N(c1ccc(Cl)cc1)c1c[nH]c2ccccc12	27.1	-23.7%	?	7.08µM*	-4.9%
